Inconclusive results are not listed. Calls of active or inactive are those of the source. Calls come from the whole dose curve; as a rule, active = well fitted activation curve with a large enough effect in the repeat runs; inconclusive = weak or mixed curves; inactive = flat fitted curve, though single readings scatter.
Assay: A CellTox Green Cytotoxicity Assay to monitor cytotoxicity in HepG2 cells - 8 hour (AID 1224890); note: nearly all actives have a fitted effect of over 45% in size
Conditions: CellTox Green fluorescence; series mostly up to 76.8 µM; cytotoxicity increase: at the top concentration
Text: National Center for Advancing Translational Sciences [NCATS]
NIH Chemical Genomics Center [NCGC]
U.S. Environmental Protection Agency [EPA]
National Institutes of Environmental Health Sciences [NIEHS]
National Toxicology Program [NTP]
Cell-based models are critical for drug discovery. Determining the natural cytotoxic effects resulting from test compounds is an essential research activity. A CellTox Green Cytotoxicity Assay to monitor cytotoxicity in real time of continues cell culture during 40 hours of the compound treatment was used to screen Tox21 10K library compounds in HepG2 cells. CellTox Green Cytotoxicity Assay is a nonlytic, homogeneous, biofluorescent method to measure cytotoxicity in cell culture after experimental manipulation. The assay system uses a proprietary asymmetric cyanine dye that is excluded from viable cells but preferentially stains the dead cell's DNA. […] Viable cells produce no appreciable increases in fluorescence. Therefore, the fluorescence signal produced by the binding interaction with dead cell DNA is proportional to cytotoxicity.
The mixture of HepG2 cell suspension and reagents were dispensed at 600cells/6 ul/well in 1536-well tissue culture treated black solid bottom plates using a Multidrop dispenser. After the assay plates were incubated at a 37 C/5% CO2 incubator for 5 hours, 23 nL of compounds dissolved in DMSO, positive and negative controls was transferred to the assay plate by a pintool work station. The plates were incubated at 37 C for 40 hours. The fluorescence intensity were measured at 0h, 8h, 16h, 24h, 32h and 40h time points using ViewLux plate reader during compound treatment.
For `CC(C)COC(=O)c1ccccc1O`, the “cytotoxicity increase” value was 1.17% (inactive). With `C=C(C)[C@@H]1CCC2=CC(=O)C[C@@H](C)[C@]2(C)C1` the “cytotoxicity increase” value was 18.5% (inactive). In the case of `Cc1ccccc1C(=O)O`, the “cytotoxicity increase” value is reported as -4.26% (inactive). With `CC(CCO)CCCC(C)(C)O` (stereo not given) the “cytotoxicity increase” value was -2.99% (inactive). For `COc1cc(CCC(C)=O)ccc1O`, the “cytotoxicity increase” value was 3.07% (inactive). With `CC(C)CCCC(C)NCCC(C)C` (stereo not given) the “cytotoxicity increase” value was -3.17% [at 35.3 µM] (inactive). For `O=c1[nH]c(=O)n([C@H]2O[C@H](CO)[C@@H](O)[C@@H]2O)cc1/C=C\Br`, the “cytotoxicity increase” value was 12.5% [at 35.3 µM] (inactive). For `CC(=O)c1ccc(C)cc1`, the “cytotoxicity increase” value was -9.09% (inactive). With `CC1CCN(CCCC(=O)c2ccc(F)cc2)CC1` the “cytotoxicity increase” value was -3.87% [at 35.3 µM] (inactive). With `CCCCCC[C@@H](CCC)C(=O)O` the “cytotoxicity increase” value was 0.0074% [at 35.3 µM] (inactive). In the case of `C=C(C)[C@H]1CC=C(C)CC1`, the “cytotoxicity increase” value is reported as -0.162% (inactive). With `CC(C)COC(=O)C(C)C` the “cytotoxicity increase” value was -4.02% (inactive). For `CCCC(=O)O[C@]1(C(=O)CCl)[C@@H](C)C[C@H]2[C@@H]3CCC4=CC(=O)C=C[C@]4(C)[C@@]3(F)C(=O)C[C@@]21C`, the “cytotoxicity increase” value was -4.8% [at 35.3 µM] (inactive). In the case of `Cn1ccc2cc3c(cc21)CCN3C(=O)Nc1cccnc1`, the cytotoxicity increase is reported as -6.36% [at 15.8 µM] (inactive). For `Cc1c(C)n(CCN(C)C)c2ccc(C(=O)OCCN(C)C)cc12`, the “cytotoxicity increase” value was -3.22% [at 35.3 µM] (inactive). In the case of `CC1=CCC2C(C1)C2(C)C` (stereo not given), the “cytotoxicity increase” value is reported as 4.58% (inactive). In the case of `CC(C=O)Cc1ccc(C(C)C)cc1` (stereo not given), the “cytotoxicity increase” value is reported as 0.661% (inactive). For `COc1ccc(NC(C)=O)cc1`, the “cytotoxicity increase” value was -9.89% (inactive). For `CCCCCCCCN(C)CCCCCCCC`, the “cytotoxicity increase” value was -15.2% (inactive). For `C=C(C)C(=O)OCCCCCCCCCCCCCCCCCC`, the cytotoxicity increase was 0.0012% [at 15.8 µM] (inactive). With `OCc1ccccn1` the “cytotoxicity increase” value was -6.01% [at 35.3 µM] (inactive). For `CC(C)(C)N(CCO)CCO`, the “cytotoxicity increase” value was -0.155% (inactive). For `CCCOCC(C)OCC(C)O` (stereo not given), the “cytotoxicity increase” value was 2.1% (inactive). In the case of `NC(CS)C(=O)O` (stereo not given), the “cytotoxicity increase” value is reported as -7.51% [at 35.3 µM] (inactive). For `Fc1ccccc1-c1ccccc1`, the “cytotoxicity increase” value was -26.6% (inactive). For `CC(C)CCCC(C)CCCC(C)CCCCC(C)CCCC(C)CCCC(C)C` (stereo not given), the “cytotoxicity increase” value was 2.24% [at 35.3 µM] (inactive). For `C#CC(O)CCCCC` (stereo not given), the “cytotoxicity increase” value was 2.96% (inactive). With `CO[Si](OC)(OC)OC` the “cytotoxicity increase” value was 0.695% (inactive). In the case of `C(=C(c1ccccc1)c1ccccc1)c1ccccc1`, the “cytotoxicity increase” value is reported as -13% (inactive). For `CCN1CCN(c2cc3c(cc2F)c(=O)c(C(=O)O)cn3C2CC2)CC1`, the “cytotoxicity increase” value was -1.44% [at 35.3 µM] (inactive). For `CCCOc1ccccc1-c1nc2n[nH]nc2c(=O)[nH]1`, the “cytotoxicity increase” value was -5.25% [at 35.3 µM] (inactive). For `NC(=S)Nc1cccc2ccccc12`, the cytotoxicity increase was 0.879% [at 6.97 µM] (inactive). With `N#CC1(O)CCCCC1` the “cytotoxicity increase” value was -1.12% (inactive). For `CCc1cc(S(=O)(=O)O)c2cc(C(C)C)cccc1-2`, the “cytotoxicity increase” value was -9.36% [at 35.3 µM] (inactive). For `O=C(O)c1ccc[n+]([O-])c1`, the “cytotoxicity increase” value was -1.57% [at 35.3 µM] (inactive). With `OC/C=C/c1ccccc1` the “cytotoxicity increase” value was 16.8% (inactive). For `CC/C=C\C#N`, the “cytotoxicity increase” value was 9.26% (inactive). With `CCCC=O` the “cytotoxicity increase” value was -0.466% (inactive). With `CCCCCCCCCCCCI` the “cytotoxicity increase” value was 1.64% (inactive). For `COc1cc(C(=O)N2CCOCC2)cc(OC)c1OC`, the “cytotoxicity increase” value was 0.203% [at 35.3 µM] (inactive).

Reference: PubChem BioAssay (Tox21)
% is set by controls: 0 for no effect and ±100 for the full control effect.
